Assay results from PubChem BioAssay AID434931 (National Center for Advancing Translational Sciences (NCATS), 2010).
Results filed as inconclusive are left out. The source made the active and inactive calls. Calls follow the shape of the dose curve; as a rule, active = well fitted inhibition curve with a large enough effect; inconclusive = small, poorly fitted or top-dose-only effect, or another doubt; inactive = no such curve, though single readings can be large or run the other way.

Molecular target: Neuropeptide S receptor (Homo sapiens) (UniProt Q6W5P4)
Sequence (Q6W5P4 whole entry, looked up): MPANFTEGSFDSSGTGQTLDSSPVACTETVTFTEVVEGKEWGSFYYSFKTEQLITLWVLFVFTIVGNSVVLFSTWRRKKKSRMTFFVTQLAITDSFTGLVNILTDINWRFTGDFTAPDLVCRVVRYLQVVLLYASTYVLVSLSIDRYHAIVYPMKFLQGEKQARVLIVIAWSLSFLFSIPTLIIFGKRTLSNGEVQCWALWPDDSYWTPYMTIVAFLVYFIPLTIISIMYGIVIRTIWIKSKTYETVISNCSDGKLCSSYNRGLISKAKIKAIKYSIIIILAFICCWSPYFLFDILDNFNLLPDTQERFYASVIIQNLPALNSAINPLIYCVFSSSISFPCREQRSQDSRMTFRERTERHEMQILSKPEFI
Assay: Confirmation Concentration-Response Assay for Antagonists of the Neuropeptide S Receptor: Robust Characterization of Calcium Signal Transduction
Conditions: CHO-NPSR cells, NPS-induced calcium fluorescence (FDSS)
From the text: NIH Chemical Genomics Center [NCGC] NIH Molecular Libraries Probe Production centers Network [MLPCN] MLPCN Grant: X01-DA026210-01 Assay Submitter (PI): Heilig, Markus Alexander NCGC Assay Overview: Neuropeptide S receptor (NPSR), previously known as GPR154, is a recently de-orphanized G protein coupled receptor. Its endogenous ligand is the 20 amino acids peptide Neuropeptide S (NPS). […] NPS and its receptor are found in various tissues. Specifically they are highly expressed in brain areas that have been implicated in modulation of arousal, stress and anxiety. Central administration of NPS in mice produces an unusual profile of activity by inducing wakefulness and arousal, while at the same time suppressing anxiety. Therefore, NPSR may represent a novel drug target for the treatment of sleep and anxiety disorders. To identify NPSR antagonists, we developed a cell-based assay with transfected NPS receptor. NPS can stimulate the production of cAMP as well as release intracellular calcium in Chinese hamster ovary cells stably expressing NPS receptor. This change in intracellular calcium can be detected using a calcium indicator dye on a calcium imaging plate reader system (FDSS). This particular assay uses a high density of sampling across concentration-response space to establish more confidence estimates of potency.
NCGC Assay Protocol Summary: A Chinese hamster ovary (CHO) cell line stably expressing the NPS receptor (CHO-NPSR) was obtained from Dr. Heilig lab at NIAAA and maintained in F-12 Kaighn's media (Invitrogen, Carlsbad, CA, 21127) supplemented with 10 % FBS, 100 units/ml penicillin, 100 ug/ml streptomycin and 250 ug/ml geneticin at 37C, 5% CO2 in a humidified atmosphere. Before the assay, aliquots of cells were frozen and stored at -135C. The assay was performed on a FDSS-7000 kinetic plate reader in 1536-well format. For both agonist (1-220s) and antagonist (221-400s) phases, the maximums of kinetic fluorescence responses were converted separately into text files using the instrument's software data export utility. Data for agonist response were normalized to the controls for basal activity (DMSO only) and 100% activation (NPS). […] AC50 values were determined from concentration-response data modeled with the standard Hill equation. NPS 1536-well FDSS assay protocol: (1) Frozen CHO-NPSR cells were thaw, washed once with fresh media and resuspended in F-12 Kaighn's media supplemented with 10 % FBS, 100 units/ml penicillin and 100 ug/ml streptomycin. Cells were plated at 3 ul/well (1200 cells) to black, clear-bottom, tissue-culture treated 1536-well plates, and then cultured at 37C, 5 % CO2 for 16 to 30 hours. (2) Add 3 ul of calcium dye (from High Performance PBX Calcium Assay Kit, BD Biosciences). The calcium dye was prepared according to the manufactory's instruction. (3) Incubation at 37C, 5 % CO2 for 60 to 120 min. (4) Load plates to FDSS-7000. The following steps were performed on FDSS-7000. (5) Record fluorescent background (Ex 480 nm, Em 520-560 nm) for 10 s. (6) Add 23 nl/well of compound in DMSO solution. The final titration for each compound was between 0.6 nM and 46 uM. Record agonist response for 210 s. (7) Add 2 ul of stimulation reagent (1X HBSS buffer, 0.1% BSA, 60 nM NPS). Record antagonist response for 140 s. Keywords: MLSMR, MLPCN, NIH Roadmap, qHTS, NCGC, NPS, Neuropeptide S Antagonists

SMILES	Potency
Cc1c(P(=S)(c2ccccc2)c2ccccc2)[n+]2ccccc2n1C/C=C/c1ccccc1	0.938 nM (active)
Cc1c(P(=S)(c2ccccc2)c2ccccc2)c2ccccc2n1C	2830 nM (active)
Cc1c(P(=S)(c2ccccc2)c2ccccc2)[n+]2ccccc2n1CCCCCc1ccccc1	12.7 nM (active)
Cc1c(P(=S)(c2ccccc2)c2ccccc2)[n+]2ccccc2n1Cc1ccccc1	31.8 nM (active)
Cc1nc2ccccn2c1P(=S)(c1ccccc1)c1ccccc1	1000 nM (active)
Cc1c(P(=S)(c2ccccc2)c2ccccc2)[n+]2ccccc2n1CCCCc1ccccc1	1.1 nM (active)
C[n+]1cc(P(=S)(c2ccccc2)c2ccccc2)n2ccccc21	2520 nM (active)
Cc1c(P(=S)(c2ccccc2)c2ccccc2)[n+]2ccccc2n1C	50.4 nM (active)
S=P(c1ccccc1)(c1ccccc1)c1cnc2ccccn12	4000 nM (active)
Cc1c(P(=S)(c2ccccc2)c2ccccc2)[n+]2ccccc2n1CCCc1ccccc1	2 nM (active)
Cc1c(P(=S)(c2ccccc2)c2ccccc2)[n+]2ccccc2n1CCc1ccccc1	71.2 nM (active)
